# The source made the active and inactive calls.
# Assays:
# [1] = binders of probe aFSTL3 on microarray, primary screen, stem cell growth factor project, biochemical, small-molecule microarray, fluorescence 635/667 (AID 1064); settings: higher = more signal;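 also: measures binding of the biotinylated anti-FSTL3 antibody to printed compounds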
# [2] = binders from COS7 lysate, DM2A8 probe, primary screen, torsin A project, cell lysate, small-molecule microarray, fluorescence 635/667 (AID 1065); settings: higher = more signal, COS7 lysate expressing mutant human TOR1A
# [3] = binders of probe aFGF2 on microarray, primary screen, stem cell growth factor project, biochemical, small-molecule microarray, fluorescence 635/667 (AID 1067); settings: higher = more signal;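 also: measures binding of biotinylated aFGF2 protein to printed compounds on slides; z-score merges feature fluorescence and signal-to-noise across triplicate slides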
# [4] = binders of probe aFGF10 on microarray, primary screen, stem cell growth factor project, biochemical, small-molecule microarray, fluorescence 635/667 (AID 1071); settings: higher = more signal;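 also: score merges 667 nm spot intensity and signal to noise from triplicate slides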
# [5] = target: Neurogenic locus notch homolog protein 2 (Homo sapiens) (UniProt Q04721); assay: Notch2 binders on small-molecule microarrays, primary screen, biochemical, small-molecule microarray, 635 nm fluorescence, stem cell growth factors (AID 1073); settings: Notch2 binding, higher = more signal
# [6] = target: Pro-neuregulin-1, membrane-bound isoform (Homo sapiens) (UniProt Q02297); assay: NRG1 binders on small-molecule microarrays, primary screen, psychiatric disease protein project, biochemical, small-molecule microarray, fluorescence 635/667 (AID 1075); settings: NRG1 binding, 635 nm fluorescence, higher = more signal;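 also: score combines 667 nm spot fluorescence with signal to noise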
# [7] = tested on: Neuregulin-1 EGF-like domain; assay: binders of neuregulin-1 EGF-like domain, primary screen, biochemical, small-molecule microarray, 635 nm fluorescence (AID 1081); settings: small-molecule microarray binding, higher = more signal;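 also: binding of the protein to compounds printed on small-molecule microarray slides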
# [8] = FRG1 promoter luciferase signal modulators, primary screen, FRG1 inhibition for FSHD, cell-based, C2C12 myotubes, firefly/Renilla luciferase, luminescence (AID 1084); settings: higher = more signal, called active from +8 up or from −8 down
# [9] = binders of probe aFST on microarray, primary screen, stem cell growth factor project, biochemical, small-molecule microarray, fluorescence 635/667 (AID 1086); settings: higher = more signal;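 also: score merges 667 nm fluorescence with signal-to-noise of each printed compound spot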
# [10] = binders of probe aHhip on microarray, primary screen, stem cell growth factor project, biochemical, small-molecule microarray, fluorescence 635/667 (AID 1087); settings: higher = more signal;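 also: score merges spot fluorescence at 667nm with spot signal to noise ratio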
# Sequence of Pro-neuregulin-1, membrane-bound isoform (Homo sapiens) (Q02297 whole entry, looked up, the tested form may be a part, canonical isoform): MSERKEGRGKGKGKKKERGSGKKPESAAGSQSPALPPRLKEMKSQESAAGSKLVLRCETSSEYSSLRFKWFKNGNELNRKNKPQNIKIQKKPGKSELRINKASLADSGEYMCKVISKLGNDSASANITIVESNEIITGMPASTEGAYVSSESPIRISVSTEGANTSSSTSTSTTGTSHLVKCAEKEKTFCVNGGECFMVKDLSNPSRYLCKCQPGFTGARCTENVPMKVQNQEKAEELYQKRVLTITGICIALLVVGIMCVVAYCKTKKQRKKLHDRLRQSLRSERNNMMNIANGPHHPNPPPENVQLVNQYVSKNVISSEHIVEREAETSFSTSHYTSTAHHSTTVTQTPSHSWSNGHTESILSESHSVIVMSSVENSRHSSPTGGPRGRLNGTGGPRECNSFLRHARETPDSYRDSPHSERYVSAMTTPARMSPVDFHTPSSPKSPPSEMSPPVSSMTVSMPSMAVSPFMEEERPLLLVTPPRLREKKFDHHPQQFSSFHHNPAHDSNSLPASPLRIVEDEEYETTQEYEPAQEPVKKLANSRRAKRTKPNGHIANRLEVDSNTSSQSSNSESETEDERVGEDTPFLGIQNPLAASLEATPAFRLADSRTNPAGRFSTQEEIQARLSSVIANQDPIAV
# Sequence of Neurogenic locus notch homolog protein 2 (Homo sapiens) (Q04721 whole entry, looked up, canonical isoform): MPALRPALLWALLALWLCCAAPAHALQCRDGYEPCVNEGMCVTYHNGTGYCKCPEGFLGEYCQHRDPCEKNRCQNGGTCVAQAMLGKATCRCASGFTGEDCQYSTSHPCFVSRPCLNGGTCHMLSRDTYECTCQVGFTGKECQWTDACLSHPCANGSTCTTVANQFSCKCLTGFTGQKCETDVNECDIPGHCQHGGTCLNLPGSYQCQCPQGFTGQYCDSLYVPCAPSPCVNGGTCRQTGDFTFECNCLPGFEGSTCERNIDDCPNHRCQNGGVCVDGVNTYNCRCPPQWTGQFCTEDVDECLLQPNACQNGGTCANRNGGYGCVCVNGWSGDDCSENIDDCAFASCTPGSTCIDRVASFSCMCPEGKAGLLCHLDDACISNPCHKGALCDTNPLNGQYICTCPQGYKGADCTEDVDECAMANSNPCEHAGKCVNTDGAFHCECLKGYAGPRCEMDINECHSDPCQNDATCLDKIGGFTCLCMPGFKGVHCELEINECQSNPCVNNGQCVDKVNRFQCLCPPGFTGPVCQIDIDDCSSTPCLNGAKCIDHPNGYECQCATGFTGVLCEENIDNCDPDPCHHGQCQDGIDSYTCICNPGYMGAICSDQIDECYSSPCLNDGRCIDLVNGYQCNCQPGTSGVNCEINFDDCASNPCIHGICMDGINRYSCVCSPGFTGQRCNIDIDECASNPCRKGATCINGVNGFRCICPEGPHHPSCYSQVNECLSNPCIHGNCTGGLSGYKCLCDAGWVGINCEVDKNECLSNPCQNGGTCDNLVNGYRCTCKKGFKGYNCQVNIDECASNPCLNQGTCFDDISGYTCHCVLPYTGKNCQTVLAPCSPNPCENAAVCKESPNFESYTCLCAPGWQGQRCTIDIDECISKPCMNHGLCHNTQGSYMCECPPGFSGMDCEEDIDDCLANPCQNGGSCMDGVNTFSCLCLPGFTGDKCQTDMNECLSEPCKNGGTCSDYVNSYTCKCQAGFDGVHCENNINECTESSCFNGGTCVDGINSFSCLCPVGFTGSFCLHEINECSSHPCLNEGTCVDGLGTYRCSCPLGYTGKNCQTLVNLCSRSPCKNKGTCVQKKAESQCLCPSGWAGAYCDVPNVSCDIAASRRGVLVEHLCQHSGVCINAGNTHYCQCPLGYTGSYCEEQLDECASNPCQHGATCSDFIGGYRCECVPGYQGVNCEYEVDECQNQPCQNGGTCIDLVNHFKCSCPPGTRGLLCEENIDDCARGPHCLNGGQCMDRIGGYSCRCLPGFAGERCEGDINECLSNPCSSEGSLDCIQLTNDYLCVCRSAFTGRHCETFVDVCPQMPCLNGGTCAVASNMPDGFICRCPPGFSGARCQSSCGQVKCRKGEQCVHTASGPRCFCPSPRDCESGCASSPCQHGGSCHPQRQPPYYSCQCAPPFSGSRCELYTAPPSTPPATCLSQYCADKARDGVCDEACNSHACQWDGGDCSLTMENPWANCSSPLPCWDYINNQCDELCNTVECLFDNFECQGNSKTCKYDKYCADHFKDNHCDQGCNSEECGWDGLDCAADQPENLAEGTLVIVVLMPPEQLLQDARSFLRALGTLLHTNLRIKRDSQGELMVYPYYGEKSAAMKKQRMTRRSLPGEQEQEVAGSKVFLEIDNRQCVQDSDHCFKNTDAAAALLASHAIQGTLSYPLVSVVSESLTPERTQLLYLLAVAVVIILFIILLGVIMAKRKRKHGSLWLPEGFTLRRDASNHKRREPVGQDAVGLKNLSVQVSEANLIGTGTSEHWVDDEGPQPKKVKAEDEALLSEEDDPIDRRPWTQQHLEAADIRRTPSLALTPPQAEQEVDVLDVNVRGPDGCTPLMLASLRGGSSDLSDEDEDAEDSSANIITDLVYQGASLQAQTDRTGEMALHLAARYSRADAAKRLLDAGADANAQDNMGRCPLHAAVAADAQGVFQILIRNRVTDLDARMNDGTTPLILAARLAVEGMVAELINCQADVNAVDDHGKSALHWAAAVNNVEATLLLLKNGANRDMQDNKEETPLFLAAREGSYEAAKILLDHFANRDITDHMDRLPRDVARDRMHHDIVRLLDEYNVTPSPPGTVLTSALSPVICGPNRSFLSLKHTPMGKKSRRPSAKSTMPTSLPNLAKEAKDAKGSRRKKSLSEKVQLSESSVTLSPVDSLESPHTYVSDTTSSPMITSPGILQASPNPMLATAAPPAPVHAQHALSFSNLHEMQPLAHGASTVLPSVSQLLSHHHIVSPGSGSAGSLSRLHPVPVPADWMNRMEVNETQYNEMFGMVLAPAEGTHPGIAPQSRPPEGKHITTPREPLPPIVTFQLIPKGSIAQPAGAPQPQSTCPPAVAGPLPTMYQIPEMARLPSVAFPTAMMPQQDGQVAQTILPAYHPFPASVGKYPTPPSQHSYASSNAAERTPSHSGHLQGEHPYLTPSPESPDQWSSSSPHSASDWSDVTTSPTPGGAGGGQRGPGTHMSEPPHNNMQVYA
SMILES,composite z-score [1],composite z-score [2],composite z-score [3],composite z-score [4],composite z-score [5],composite z-score [6],composite z-score [7],z-score [8],composite z-score [9],composite z-score [10]
CC1CC/C=C\[C@H]2OC34C=CCN(Cn5nnc6ccccc65)C(=O)[C@H]3N(CCO)C(=O)[C@@H]4C2C(=O)O1 (stereo not given in full),0.398,1.96,-0.0778,-0.181,-1.29,1.52,1.43,-0.203 (inactive),-0.655,-0.0324
CN(C)c1ccc(C(O)C2C=CC3C(=O)N(c4ccccc4)C(=O)C3N2Nc2ccccc2F)cc1 (stereo not given),0.357,-0.159,-0.0422,0.208,1.46,0.86,1.25,3.64 (inactive),0.957,-0.212
O=C(NN=C1C[C@@H](O)[C@@H](O)[C@@H]2[C@@H]3C(=O)N(c4ccc(F)cc4F)C(=O)[C@@H]3CC[C@@H]12)OCc1ccccc1,-0.105,0.361,-0.0845,0.215,0.283,0.113,-0.882,0.228 (inactive),0.51,-0.0672
CCCC[C@@H](O)C1=C(C)C[C@H]2C(=O)N(Cc3ccccc3)C(=O)[C@H]2[C@H]1CO,-0.531,0.709,-0.0564,0.185,-0.0286,0.0467,-0.322,0.778 (inactive),-0.0982,-0.0237
COc1ccc(-c2ccc3c(n2)CCCN3CC(O)CN2CCCc3nc(C)c(C)cc32)cc1 (stereo not given),0.683,1.55,0.126,0.961,0.63,0.641,0.732,3.33 (inactive),1.02,0.38
O=C1[C@H]2[C@H]3[C@H](O)[C@H](O)CC(=NOC[C@@H](O)COCc4ccco4)[C@@H]3CC[C@H]2C(=O)N1c1ccc(F)cc1F,-0.469,1.4,-0.128,0.138,0.21,-0.592,-0.574,-0.24 (inactive),-0.128,0.177
CCOC(=O)[C@H](CC(C)C)NC(=O)CCC1CC(OC(=O)NCCc2ccc(F)cc2)CC2(CCCC(COC(=O)NCc3ccccc3)O2)O1 (stereo not given in full),-0.969,0.561,0.0131,1.02,0.769,1.13,1.28,2.94 (inactive),0.223,0.0695
CC(C)(C)N1C(=O)[C@H]2[C@H]3[C@H](O)[C@H](O)CC(=NO[C@@H]4O[C@H](CO)[C@@H](O)[C@H](O)[C@H]4O)[C@@H]3CC[C@H]2C1=O,-0.549,-0.151,-0.0854,0.705,0.572,0.722,1.08,0.677 (inactive),0.135,-0.0994
CCOC(=O)NN=C1C[C@@H](O)[C@@H](O)[C@@H]2[C@@H]3C(=O)N(C(C)(C)C)C(=O)[C@@H]3CC[C@@H]12,-0.295,0.721,0.0014,0.177,0.394,-0.904,-1.83,-0.0445 (inactive),0.577,-0.0994
COC(=O)CC=C[C@H](C)[C@@H](OCc1ccccc1Br)C(C)C,-0.188,0.398,-0.191,0.189,0.0089,-0.252,-0.334,-0.749 (inactive),-0.0799,-0.306
O=C1C[C@]2(c3ccc([N+](=O)[O-])cc3)C(=O)N(CCN3CCOCC3)c3cc(CO)ccc3[C@H]2N1CC12CC3CC(CC(C3)C1)C2,-0.0111,-0.624,-0.103,-0.164,-0.35,1.38,-0.273,0.103 (inactive),0.337,0.312
CC(C)(C)OC(=O)CC[C@]1(C(=O)NCc2ccccc2)N=C(c2ccc(OCCCO)cc2)O[C@H]1c1ccccc1,0.0895,0.8,-0.0036,1,0.979,1.94,1.23,-2.08 (inactive),1.04,-0.0645
C#C[C@@H]1Oc2ccccc2S(=O)(=O)N2CCC[C@H]12,-0.311,0.143,-0.114,0.0728,0.133,-0.206,-0.113,-0.587 (inactive),0.214,-0.0596
COC(=O)CC=C[C@H](C)[C@H](CO)NS(=O)(=O)c1ccc(C)cc1,-0.634,0.0049,-0.163,0.476,0.24,-0.0696,0.629,-0.599 (inactive),0.12,-0.132
CCOC(=O)[C@H](Cc1ccccc1)NC(=O)CCC1CC(OC(=O)NCCc2ccc(F)cc2)CC2(CCCC(COC(=O)NCC(c3ccccc3)c3ccccc3)O2)O1 (stereo not given in full),-0.183,0.0877,-0.0785,0.627,0.823,0.852,0.919,2.14 (inactive),0.486,0.0053
COC(=O)[C@@H]1CCCN1C(=O)[C@@H](C)CO,-0.527,0.431,-0.137,0.467,0.693,0.346,1.03,1.66 (inactive),0.162,0.154
CC(C)NC(=O)[C@@]1(c2ccc([N+](=O)[O-])cc2)CC(=O)N(CC23CC4CC(CC(C4)C2)C3)[C@@H]1c1ccc(CO)cc1I,0.765,0.0289,0.11,0.252,0.931,0.607,0.964,-3.71 (inactive),0.481,-0.0645
C[C@@H]1CC[C@H]2C(=O)O[C@H](COc3ccc(C(C)(C)C)cc3)CN2[C@H]1c1ccc(Br)cc1,-0.417,-0.16,-0.026,-0.0359,0.111,0.536,-0.414,0.414 (inactive),-0.0273,-0.0296
CC(CCN1CCc2nc(-c3ccccc3)c(-c3ccccc3)cc2C1)=NO[C@H](C)c1cn([C@@H]2COC[C@H]2O)nn1,-0.388,1.4,-0.0867,0.259,0.295,0.646,1.03,-0.203 (inactive),0.133,-0.0237
COC(=O)C1(C)C=C2C(=C(c3ccccc3)C(=O)C2C)CN1 (stereo not given),0.84,0.0679,-0.0535,-0.18,-0.167,1.96,0.691,2.35 (inactive),0.313,0.23
CC(C)OC(=O)C=C1C[C@@H](c2ccc(C#N)cc2)O[C@@H](c2ccc(C#N)cc2)O1,-0.475,0.334,0.235,1.01,1.68,1.64,1.21,0.0509 (inactive),1.58,0.233
O[C@@H](Cc1ccccc1)[C@H]1C2C=CCCC(c3ccccc3)=C2CN1Cc1cccc(Cl)c1 (stereo not given in full),-0.39,0.507,-0.015,0.271,0.799,1.08,1.07,-2.31 (inactive),0.26,-0.0047
CC(CCN1CCCCc2nc(C)c(C)cc21)=NOC(C)CN1CCCCc2nc(C)c(C)cc21 (stereo not given),-0.275,1.93,-0.15,0.682,1.48,0.963,1.28,0.748 (inactive),0.907,0.0174
CCOC(=O)[C@H](CC(C)C)NC(=O)CCC1CC(OC(=O)NCc2cccc3ccccc23)CC2(CCCC(COC(=O)NCCN3CCOCC3)O2)O1 (stereo not given in full),-0.589,0.393,-0.0788,0.497,0.999,0.442,0.983,0.986 (inactive),0.112,0.0176
CCOC(=O)NN=C1C[C@@H](O)[C@@H](O)[C@@H]2[C@@H]3C(=O)N(C4CCCCC4)C(=O)[C@@H]3CC[C@H]12,-0.242,0.459,-0.067,0.267,0.932,0.215,0.444,0.228 (inactive),0.142,-0.0994
CCN1C(=O)[C@H]2[C@H]3[C@H](O)C=CC(=O)[C@@H]3CC[C@H]2C1=O,-0.456,0.236,-0.0744,0.393,0.602,-0.132,0.226,0.669 (inactive),0.243,0.312
CCCCCCc1nc(CCCc2cc3c(c(CCCCCC)n2)[Si](C(C)C)(C(C)C)O[C@H]3c2ccccc2)cc2c1[Si](C(C)C)(C(C)C)O[C@H]2c1ccccc1,-0.342,-0.244,-0.109,-0.217,-0.253,-0.47,-0.744,-0.364 (inactive),0.163,-0.277
